Bioassay records (PubChem)
IDE exosite FP = exo-site inhibitors of human insulin-degrading enzyme | P14735 | z-score at 20 µM | purified IDE, FL-6b probe fluorescence polarization; active compounds read low | actives 6.3% (n = 17,000);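 active = z-score of -3 or lower, meaning strong loss of probe binding signal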;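 also: His-tagged human IDE residues 42-1019 made in E. coli with 30 nM FL-6b probe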
Target sequence (P14735 42-1019 limits assumed): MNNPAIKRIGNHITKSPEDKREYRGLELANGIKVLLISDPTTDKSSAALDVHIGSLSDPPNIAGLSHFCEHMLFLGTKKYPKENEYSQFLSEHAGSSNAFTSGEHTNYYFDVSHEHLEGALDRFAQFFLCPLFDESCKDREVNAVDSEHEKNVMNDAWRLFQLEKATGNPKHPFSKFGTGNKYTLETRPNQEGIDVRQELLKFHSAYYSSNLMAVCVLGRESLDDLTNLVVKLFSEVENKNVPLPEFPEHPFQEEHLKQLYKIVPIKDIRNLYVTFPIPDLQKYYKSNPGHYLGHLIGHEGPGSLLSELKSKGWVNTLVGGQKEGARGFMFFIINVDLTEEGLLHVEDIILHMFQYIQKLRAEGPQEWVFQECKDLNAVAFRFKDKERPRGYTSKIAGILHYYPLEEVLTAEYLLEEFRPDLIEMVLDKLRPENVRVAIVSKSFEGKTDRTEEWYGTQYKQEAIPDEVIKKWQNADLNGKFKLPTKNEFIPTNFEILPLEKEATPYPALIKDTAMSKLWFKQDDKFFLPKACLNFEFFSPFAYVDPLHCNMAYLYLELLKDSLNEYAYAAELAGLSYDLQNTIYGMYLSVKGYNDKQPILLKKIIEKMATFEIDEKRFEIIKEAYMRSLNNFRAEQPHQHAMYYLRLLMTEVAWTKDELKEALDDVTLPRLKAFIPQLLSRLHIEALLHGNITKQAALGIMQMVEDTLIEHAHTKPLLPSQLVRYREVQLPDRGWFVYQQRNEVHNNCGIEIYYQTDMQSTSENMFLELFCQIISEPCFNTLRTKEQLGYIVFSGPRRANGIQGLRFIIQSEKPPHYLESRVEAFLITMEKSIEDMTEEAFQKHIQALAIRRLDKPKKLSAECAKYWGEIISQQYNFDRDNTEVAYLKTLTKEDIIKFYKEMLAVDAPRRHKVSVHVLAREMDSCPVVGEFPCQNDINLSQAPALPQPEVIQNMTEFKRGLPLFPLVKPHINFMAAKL
An asterisk follows results filed as active. Many of the other results were omitted from the sample, so hits are more common in it than they were.

SMILES	IDE exosite FP
COc1cccc(C(=O)Nc2ccc3c(c2)C(=O)N(C)[C@@H]2CC[C@@H](CC(=O)N[C@@H](C)c4ccccc4)O[C@@H]2CO3)c1	0.59
O=C(CC1CC1)N1CC(=O)N2[C@@H](CO)[C@@H](c3ccc(C#Cc4ccccc4)cc3)[C@@H]2C1	-11*
C/C=C/c1ccc([C@@H]2[C@@H](CO)N3CCCCN(C(=O)Nc4ccccc4F)C[C@@H]23)cc1	1.1
COC(=O)C[C@@H]1C[C@@H]2c3cc(NC(=O)c4ccc5c(c4)OCO5)ccc3O[C@@H]2[C@@H](CO)O1	-0.27
O=C(C1CCC1)N1CC(=O)N2[C@@H](CO)[C@@H](c3ccc(C4=CCCCC4)cc3)[C@@H]2C1	-3.9*
COCC#Cc1ccc([C@H]2[C@@H](CO)N3C(=O)CN(C(=O)c4ccncc4)C[C@@H]23)cc1	0.64
O=C(CN1CCOCC1)N1CCCCN2[C@H](C1)[C@@H](c1ccc(-c3ccccc3F)cc1)[C@@H]2CO	-1.4
Cc1cccc(-c2ccc([C@@H]3[C@@H](CO)N4CCCCN(Cc5cncnc5)C[C@@H]34)cc2)c1	-6.7*
COc1cccc(-c2ccc3c(c2)[C@@H]2[C@@H](CCN2C(=O)c2ccccc2F)[C@H](CO)N3C)c1	2
CCC(=O)N1CC(=O)N2[C@H](CO)[C@H](c3ccc(C#Cc4cccc(OC)c4)cc3)[C@@H]2C1	-8.7*
COc1ccc2c3c([nH]c2c1)[C@@H](CO)N(Cc1ccc(Cl)cc1)CC31CN(S(C)(=O)=O)C1	0.86
CN1C(=O)c2cc(NC(=O)c3cccc(F)c3)ccc2OC[C@H]2O[C@H](CC(=O)NCc3ccccc3Cl)CC[C@H]21	-0.058
O=C(Nc1ccc(F)cc1)N1CC(=O)N2[C@H](C1)[C@@H](c1ccc(-c3cccc(F)c3)cc1)[C@@H]2CO	-1.8
O=C(c1ccc(F)cc1)N1C[C@@H]2N[C@H](C1)C2c1ccc(-c2ccc(F)cc2)cc1 (some centres not stated)	3.9
O=C(C1CCC1)N1C[C@@H]2N[C@H](C1)C2c1ccc(-c2cccc(F)c2)cc1 (some centres not stated)	1
CN1C(=O)c2cc(NC(=O)Nc3ccccc3Cl)ccc2OC[C@@H]2O[C@H](CC(=O)NCCCN3CCOCC3)CC[C@@H]21	-4.7*
O=S(=O)(Cc1ccccc1)N1CCCCN2[C@H](C1)[C@H](c1ccc(C#Cc3ccccc3)cc1)[C@@H]2CO	5.9
O=C(C1CC1)N1CC(=O)N2[C@H](C1)[C@H](c1ccc(-c3ccccc3F)cc1)[C@@H]2CO	-0.66
Cc1cccc(-c2ccc([C@@H]3[C@H]4CN(S(=O)(=O)c5cccs5)CCCCN4[C@H]3CO)cc2)c1	0.55
COc1cccc(-c2ccc3n(c2=O)C[C@@H]2N[C@H]3[C@H](C(=O)N3CCCCC3)[C@H]2CO)c1	-0.054
Cc1ccccc1-c1ccc([C@@H]2[C@H]3CN(C(=O)c4cccnc4)CC(=O)N3[C@H]2CO)cc1	-20*
CCCC#Cc1ccc([C@H]2[C@@H](CO)N3CCCCN(C(=O)NC4CCCC4)C[C@H]23)cc1	-3.2*
N#Cc1cccc(-c2ccc(C3[C@@H]4CN(C(=O)C5CCOCC5)C[C@H]3N4)cc2)c1 (some centres not stated)	1
O=C(c1cccnc1)N1CCCCN2[C@H](CO)[C@H](c3ccc(C#Cc4cccnc4)cc3)[C@H]2C1	4.7
O=C(c1cccc(F)c1)N1CC(=O)N2[C@@H](CO)[C@@H](c3ccc(-c4ccccc4F)cc3)[C@@H]2C1	-1.1
SMILES	IDE exosite FP
C[C@@H]1CN([C@@H](C)CO)C(=O)c2cc(NC(=O)CCCN(C)C)ccc2O[C@@H]1CN(C)Cc1ccc(Cl)c(Cl)c1	0.94
CO[C@H]1CN(C)C(=O)c2ccc(NC(=O)NC(C)C)cc2OC[C@@H](C)N(Cc2ccc(-c3ccccn3)cc2)C[C@@H]1C	-0.12
O=C(Cc1ccccn1)N1CC(=O)N2[C@H](C1)[C@H](c1ccc(C#CC3CC3)cc1)[C@@H]2CO	0.55
COc1ccccc1CN1[C@@H]2CN(C(=O)C3CCOCC3)c3ccccc3[C@@H]2[C@@H]1CO	2.5
O=C(CC1CC1)N1CC(=O)N2[C@H](CO)[C@@H](c3ccc(C#Cc4cccc(F)c4)cc3)[C@@H]2C1	-2.1
O=C(C[C@@H]1CC[C@H]2NC[C@@H](O)COC[C@@H]2O1)NCc1ccc2c(c1)OCO2	0.39
N#C[C@H]1[C@@H](c2ccc(-c3ccccc3)cc2)[C@@H](CO)N1C(=O)Cc1ccncc1	3
O=C(c1cccnc1)N1CC2(C1)[C@H](c1ccccc1)[C@@H](CO)N2Cc1ccc(Cl)cc1	-0.064
COc1ccc(NC(=O)N2CC(=O)N3[C@@H](CO)[C@H](c4ccc(/C=C/c5ccccc5)cc4)[C@@H]3C2)cc1	2.6
Cc1cccc(-c2ccc([C@H]3[C@@H](CO)N4CCCCN(CCC(F)(F)F)C[C@H]34)cc2)c1	-3.6*
O=C(C1CCC1)N1CC(=O)N2[C@H](CO)[C@H](c3ccc(-c4ccccc4F)cc3)[C@@H]2C1	-3.2*
CC(C)[C@H]1COCn2nncc2CC[C@H](C)C(=O)N1	-1.7
Cc1ccccc1-c1ccc([C@@H]2[C@@H](CO)N3CCCCN(C(=O)Nc4ccc(F)cc4)C[C@H]23)cc1	1.8
COc1ccc(-c2ccc([C@H]3[C@@H](CO)N4CCCCN(C(=O)NC(C)C)C[C@@H]34)cc2)cc1	-6.3*
Cn1cnc(S(=O)(=O)N2CCCCN3[C@H](CO)[C@@H](c4ccc(C#CC5CCCC5)cc4)[C@H]3C2)c1	2.8
CC(=O)N1[C@H](CO)[C@@H](c2ccc(-c3ccccc3F)cc2)C12CN(CC1CCOCC1)C2	-1.2
O=C(NC[C@H]1N[C@H](CO)[C@@H]1c1ccccc1)C1CCC1	0.4
CC(C)C#Cc1ccc([C@H]2[C@H](CO)N3C(=O)CN(C(=O)c4ccccn4)C[C@@H]23)cc1	1.4
O=C(c1ccccc1)N1CC(=O)N2[C@@H](CO)[C@H](c3ccc(/C=C/c4ccccc4)cc3)[C@@H]2C1	-3.4*
C[C@H](O)C#Cc1ccc([C@@H]2[C@H](CO)N3CCCCN(C(=O)c4cccc(F)c4)C[C@@H]23)cc1	3.7
C[C@H]1CN([C@@H](C)CO)C(=O)c2ccccc2-c2ccccc2CO[C@H]1CN(C)Cc1cccc(C(=O)O)c1	1.1
COc1ccccc1C#Cc1ccc([C@@H]2[C@H](CO)N3CCCCN(S(C)(=O)=O)C[C@@H]23)cc1	-18*
COc1ccccc1S(=O)(=O)N1[C@@H]2CNC[C@H]1C2c1ccc(-c2ccncc2)cc1 (some centres not stated)	0.19
CC(=O)N1CCCCN2[C@@H](CO)[C@@H](c3ccc(C#Cc4ccccc4F)cc3)[C@@H]2C1	-2.9
N#C[C@@H]1[C@H](c2ccccc2C2=CCCC2)[C@@H](CO)N1C(=O)C1CCOCC1	-0.31
SMILES	IDE exosite FP
CCC(=O)NC[C@@H]1[C@H](c2ccc(-c3cccc(F)c3)cc2)[C@@H](CO)N1C(=O)CC	0.33
O=C(c1ccccc1F)N1CC(=O)N2[C@H](C1)[C@H](c1ccc(-c3ccccc3)cc1)[C@@H]2CO	1.1
CCCC#Cc1ccc([C@@H]2[C@H]3CN(C(=O)c4ccc(F)cc4)CC(=O)N3[C@H]2CO)cc1	0.96
N#C[C@H]1[C@@H](c2ccccc2-c2cccc(F)c2)[C@H](CO)N1C(=O)C1CCC1	2.2
Cc1ccc(S(=O)(=O)N(C)C[C@@H]2Oc3cc(C#CC4CCCC4)ccc3S(=O)(=O)N([C@@H](C)CO)C[C@H]2C)cc1	-0.32
COCC#Cc1ccc([C@H]2[C@H]3CN(C(=O)Nc4ccc(F)cc4)CC(=O)N3[C@H]2CO)cc1	3.1
COc1cccc(CN2CCCCN3[C@H](CO)[C@H](c4ccc(-c5cccc(C#N)c5)cc4)[C@@H]3C2)c1	0.95
O=C(CN1CCOCC1)N1CCCCN2[C@H](CO)[C@@H](c3ccc(Br)cc3)[C@@H]2C1	1.1
